Experiment in all cases: growth (OD600 after 10 h); higher = more growth (less inhibition)
Test [1] concerns E. coli TESEC Alr+ wild-type control. To be noted: compound 0.1 mM; raw OD600 reference: median of DMSO wells 0.241, cell-free background 0.041. The method, then:
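TESEC Mtb Alr E. coli, or the Alr+ wild-type control, in 384-well plates with Prestwick library compounds at 0.1 mM and 1% DMSO, across arabinose induction levels of 1E3 to 1E7 nM. Growth is read as OD600 after 10 h at 37 °C in triplicate biological replicates.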

For a further test, the system named is E. coli TESEC Mtb Asd. To be noted: compound 0.1 mM. How it is done:
(§1)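 TESEC E. coli strains in which the native enzyme is deleted and replaced by arabinose-inducible Mtb Asd, DapB, CysH or TrpD, each grown in its selective medium. Strains were screened against the Prestwick library at 0.1 mM and 1% DMSO in 384-well format at low and high arabinose induction. Growth is read as OD600 after 10 h in triplicate.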

For the next test, the system named is E. coli TESEC Mtb DapB. To be noted: compound 0.1 mM. How it is done:
as §1

In a further test the test system is E. coli TESEC Mtb Alr. To be noted: compound 0.1 mM. How it is done:
(§2)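 TESEC Mtb Alr E. coli (ΔaraC ΔtolC ΔentC Δalr ΔdadX, arabinose-inducible Mtb Alr) or the Alr+ wild-type control strain, grown in defined M9-fructose medium without D-alanine in 96-well plates with Prestwick library compounds at 0.1 mM and 1% DMSO. Low Alr induction is 0.1 µM arabinose and high induction is 10 mM arabinose.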

Test [2] relates to E. coli TESEC Alr+ wild-type control. Conditions: compound 0.1 mM; raw OD600 reference: median of DMSO wells 0.49, cell-free background 0.052. The method, then: as §2
The mark [3] stands for this setting: arabinose induction (level): High, raw OD600 reference: median of DMSO wells 0.331, cell-free background 0.041.
The mark [4] stands for this setting: arabinose induction (level): Low, raw OD600 reference: median of DMSO wells 0.417, cell-free background 0.041.
[5] abbreviates: arabinose induction (level): High, raw OD600 reference: median of DMSO wells […], cell-free background 0.041.
[6] abbreviates: arabinose induction (level): Low, raw OD600 reference: median of DMSO wells 0.227, cell-free background 0.041.
Setting [7] is: arabinose 100 nM, raw OD600 reference: median of DMSO wells 0.413, cell-free background 0.052.
The mark [8] stands for this setting: arabinose 10000000 nM, raw OD600 reference: median of DMSO wells […], cell-free background 0.052.

Counter-ions that a name gives are not always drawn. ± gives the standard deviation of the averaged measurements.

On to `CN1CCN(C(c2ccccc2)c2ccccc2)CC1` [Cyclizine hydrochloride], for which the growth in test [1] worked out at 0.216 ± 0.0082; in the test with E. coli TESEC Mtb Asd (setting [3]), 0.173 ± 0.0089; with E. coli TESEC Mtb Asd (setting [4]) it was 0.31 ± 0.039; in the test on E. coli TESEC Mtb DapB (setting [5]) it was 0.168 ± 0.0017; in the test on E. coli TESEC Mtb DapB (setting [6]), 0.196 ± 0.0017; in the test on E. coli TESEC Mtb Alr (setting [7]), 0.41 ± 0.011. Besides, in the test with E. coli TESEC Mtb Alr (setting [8]), the growth was 0.325 ± 0.0044.

Take `Cc1ccsc1/C=C/C1=NCCCN1C` [Morantel tartrate]: the growth is 0.248 ± 0.0087 in test [1]; 0.358 ± 0.016 with E. coli TESEC Mtb Asd (setting [3]); 0.379 ± 0.034 with E. coli TESEC Mtb Asd (setting [4]); 0.205 ± 0.038 in the test with E. coli TESEC Mtb DapB (setting [5]); 0.294 ± 0.089 with E. coli TESEC Mtb DapB (setting [6]); 0.409 ± 0.0089 with E. coli TESEC Mtb Alr (setting [7]). The compound further had a growth in the test with E. coli TESEC Mtb Alr (setting [8]) of 0.259 ± 0.17.

As to `CC(C(=O)O)c1ccc(-c2ccccc2)c(F)c1` (stereo unspecified) [Flurbiprofen], the growth in test [1] was found to be 0.188 ± 0.0069; in the test on E. coli TESEC Mtb Asd (setting [3]) it was 0.366 ± 0.076; in the test with E. coli TESEC Mtb Asd (setting [4]), 0.238 ± 0.056; in test [2] it was 0.486 ± 0.025; with E. coli TESEC Mtb Alr (setting [7]), 0.387 ± 0.021; with E. coli TESEC Mtb Alr (setting [8]) it was 0.286 ± 0.014.

With `Cc1ccc(-c2ncc(Cl)cc2-c2ccc(S(C)(=O)=O)cc2)cn1` [Etoricoxib], the growth in test [1] worked out at 0.17 ± 0.0023; in the test with E. coli TESEC Mtb Asd (setting [3]), 0.266 ± 0.076; with E. coli TESEC Mtb Asd (setting [4]), 0.241 ± 0.0033; with E. coli TESEC Mtb DapB (setting [5]) it was 0.204 ± 0.031; in the test with E. coli TESEC Mtb DapB (setting [6]), 0.261 ± 0.029; in the test with E. coli TESEC Mtb Alr (setting [7]), 0.414 ± 0.0091. Moreover, in the test with E. coli TESEC Mtb Alr (setting [8]), the growth was found to be 0.281 ± 0.018.

With `CCCCC1C(=O)N(c2ccccc2)N(c2ccc(O)cc2)C1=O` (stereo unspecified) [Oxyphenbutazone], the growth in test [1] amounted to 0.2 ± 0.01; in the test on E. coli TESEC Mtb Asd (setting [3]), 0.366 ± 0.025; in the test with E. coli TESEC Mtb Asd (setting [4]), 0.384 ± 0.047; in the test with E. coli TESEC Mtb DapB (setting [5]) it was 0.204 ± 0.019; in the test with E. coli TESEC Mtb DapB (setting [6]), 0.229 ± 0.044; in the test with E. coli TESEC Mtb Alr (setting [7]), 0.415 ± 0.0059. This compound returned a growth in the test with E. coli TESEC Mtb Alr (setting [8]) of 0.28 ± 0.0025.

Turning to `C[C@H]1C[C@@H]2[C@H]([C@@H](O)C[C@@]3(C)[C@H]2CC[C@]3(O)C(=O)CO)[C@@]2(C)C=CC(=O)C=C12` [Methylprednisolone, 6-alpha], the growth in test [1] was determined as 0.202 ± 0.0042; with E. coli TESEC Mtb Asd (setting [3]), 0.259 ± 0.024; with E. coli TESEC Mtb Asd (setting [4]) it was 0.475 ± 0.018; in the test with E. coli TESEC Mtb DapB (setting [5]) it was 0.175 ± 0.0055; in the test on E. coli TESEC Mtb DapB (setting [6]) it was 0.213 ± 0.023; with E. coli TESEC Mtb Alr (setting [7]), 0.431 ± 0.0047. In the test with E. coli TESEC Mtb Alr (setting [8]), the growth is 0.295 ± 0.021.

As to `Nc1nc(=O)c2nc(CNc3ccc(C(=O)N[C@@H](CCC(=O)O)C(=O)O)cc3)cnc2[nH]1` [Folic acid], the growth in test [1] came to 0.25 ± 0.0064; with E. coli TESEC Mtb Asd (setting [3]), 0.219 ± 0.037; with E. coli TESEC Mtb Asd (setting [4]) it was 0.318 ± 0.021; in the test with E. coli TESEC Mtb DapB (setting [5]) it was 0.211 ± 0.019; in the test with E. coli TESEC Mtb DapB (setting [6]) it was 0.239 ± 0.013; in the test on E. coli TESEC Mtb Alr (setting [7]), 0.407 ± 0.011. This compound displayed a growth with E. coli TESEC Mtb Alr (setting [8]) of 0.34 ± 0.02.

Consider `O=c1n(CCCN2CCN(c3cccc(Cl)c3)CC2)nc2ccccn12` [Trazodone hydrochloride], for which the growth in test [1] stood at 0.203 ± 0.0052; in the test on E. coli TESEC Mtb Asd (setting [3]), 0.242 ± 0.051; in the test on E. coli TESEC Mtb Asd (setting [4]), 0.404 ± 0.099; with E. coli TESEC Mtb DapB (setting [5]), 0.189 ± 0.014; with E. coli TESEC Mtb DapB (setting [6]), 0.243 ± 0.057; in the test on E. coli TESEC Mtb Alr (setting [7]) it was 0.406 ± 0.0066. For the same compound, the growth in the test on E. coli TESEC Mtb Alr (setting [8]) was 0.255 ± 0.028.

In the case of `Nc1nc2n[nH]nc2c(=O)[nH]1` [Azaguanine-8], the growth worked out at 0.21 ± 0.0092 in test [1]; 0.397 ± 0.01 in the test with E. coli TESEC Mtb Asd (setting [3]); 0.42 ± 0.044 in the test with E. coli TESEC Mtb Asd (setting [4]); 0.3656 ± 0.0032 in test [2]; 0.409 ± 0.026 in the test on E. coli TESEC Mtb Alr (setting [7]); 0.245 ± 0.16 in the test with E. coli TESEC Mtb Alr (setting [8]).

The values are drawn from the supplement of paper PMC9262897, “Low-cost anti-mycobacterial drug discovery using engineered E. coli” (Nature Communications, 2022).
